Inconclusive results are not listed. Activity calls are given as the source filed them. Calls come from the whole dose curve; as a rule, active = well fitted curve in the direction sought with a large enough effect; inconclusive = small, poorly fitted or top-dose-only effect, or another doubt; inactive = no such curve, though single readings can be large; an effect the other way counts as inactive or inconclusive.
Tests used:
[1] = molecular target: Luciferin 4-monooxygenase (Photinus pyralis) (UniProt P08659); assay: Primary firefly luciferase (FLuc) qHTS assay for identification of artifact compounds. (AID 1845220); note: nearly all actives have a fitted effect of over 60% in size; note: potency is the fitted concentration of half-maximal effect
In short: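 In this counter-screen for luciferase artifacts, test compounds met substrate (10 uM each luciferin and ATP) before 10 nM enzyme started the reaction. Light output was measured 5 min later.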

[2] = Primary fluorescence-based thiol-reactive (MSTI) qHTS assay for identification of artifact compounds. (AID 1845221); note: nearly all actives have a fitted effect of over 65% in size; note: potency is the fitted concentration of half-maximal effect
In short: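 Compounds were incubated 1 h at room temperature in the dark with the MSTI probe (4 uM) in PBS pH 7.4, 2% DMSO. Signals were normalized between Acetyl-MSTI and MSTI.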

[3] = Primary redox qHTS assay for identification of artifact compounds. (AID 1845223)
In short: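 Amplex Red (25 uM) and HRP (250 mU/mL) in HBSS, with compounds for 15 min, then 250 uM DTT for 30 min, room temperature, dark. Fluorescence 525/598 nm read; normalized to DMSO and 10 uM DA3003; Hill fit.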

[4] = tested on: Nanoluciferase (engineered Oplophorus gracilirostris luciferase); assay: Primary Nanoluciferase (NLuc) qHTS assay for identification of artifact compounds. (AID 1845222);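 note: NLuc secreted into diluted conditioned medium of S16 cells; series mostly up to about 54 µM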
In short: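 Using secreted nanoluciferase in S16 culture medium (0.22 um filtered, 1:55 dilution), compounds were preincubated 15 min at RT. Signal was generated with Nano-Glo reagent (1:100) over 5 min.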

[5] = molecular target: Cytochrome P450 3A4 (Homo sapiens) (UniProt P08684); assay: qHTS for inhibitors of CYP3A4 against the NCATS DSHEA and TCM libraries (AID 1919971);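 note: inhibition lowers luminescence from luciferin made by CYP3A4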
In short: (§1)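 Luminescent P450-Glo readout. Enzyme plus pro-luciferin substrate in manufacturer buffer (typically 100 mM KPO4); 15 min RT preincubation; 1x NADPH regenerating system, 30-45 min RT in the dark; detection reagent 30 min.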

[6] = molecular target: Cytochrome P450 2D6 (Homo sapiens) (UniProt P10635); assay: qHTS for inhibitors of CYP2D6 against the NCATS DSHEA and TCM libraries (AID 1919972)
In short: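 Steps: enzyme plus luciferin substrate dispensed; test substances pinned; 15 min RT; 1x NADPH regenerating solution added, 30–45 min RT protected from light; detection reagent, 30 min RT; luminescence measured. Minus-enzyme wells as background.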

[7] = molecular target: Cytochrome P450 2C9 (Homo sapiens) (UniProt P11712); assay: qHTS for inhibitors of CYP2C9 against the NCATS DSHEA and TCM libraries (AID 1919973); note: potency is the fitted concentration of half-maximal effect
In short: as §1

[8] = molecular target: Cytochrome P450 2C19 (Homo sapiens) (UniProt P33261); assay: qHTS for inhibitors of CYP2C19 against the NCATS DSHEA and TCM libraries (AID 1919974);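 note: luminescence from luciferin released by CYP2C19 oxidation of a pro-luciferin substrate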
In short: as §1

[9] = KB-3-1 P-gp reporter qHTS against the NCATS DSHEA and TCM libraries (AID 1919975)
In short: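 Parental KB-3-1 human cervical adenocarcinoma cells (500 cells/well, DMEM + 10% FBS) were treated with substances for ~72 h at 37C; viability was read by CellTiter-Glo luminescence.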

Measured: Potency

Cytochrome P450 2C19 (Homo sapiens), sequence (P33261 whole entry, looked up): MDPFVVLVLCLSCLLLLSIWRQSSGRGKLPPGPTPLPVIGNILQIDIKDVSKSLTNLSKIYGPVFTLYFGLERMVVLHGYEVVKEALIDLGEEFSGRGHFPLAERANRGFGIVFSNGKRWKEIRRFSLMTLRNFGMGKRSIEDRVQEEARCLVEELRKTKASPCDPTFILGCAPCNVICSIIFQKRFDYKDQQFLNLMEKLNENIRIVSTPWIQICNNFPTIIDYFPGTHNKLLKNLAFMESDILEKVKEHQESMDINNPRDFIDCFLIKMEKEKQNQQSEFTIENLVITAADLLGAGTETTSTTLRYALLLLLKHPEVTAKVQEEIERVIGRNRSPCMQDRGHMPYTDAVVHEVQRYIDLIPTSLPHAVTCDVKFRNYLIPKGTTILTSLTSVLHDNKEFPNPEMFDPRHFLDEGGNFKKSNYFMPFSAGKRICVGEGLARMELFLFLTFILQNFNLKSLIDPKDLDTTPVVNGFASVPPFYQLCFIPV
Cytochrome P450 2D6 (Homo sapiens), sequence (P10635 whole entry, looked up): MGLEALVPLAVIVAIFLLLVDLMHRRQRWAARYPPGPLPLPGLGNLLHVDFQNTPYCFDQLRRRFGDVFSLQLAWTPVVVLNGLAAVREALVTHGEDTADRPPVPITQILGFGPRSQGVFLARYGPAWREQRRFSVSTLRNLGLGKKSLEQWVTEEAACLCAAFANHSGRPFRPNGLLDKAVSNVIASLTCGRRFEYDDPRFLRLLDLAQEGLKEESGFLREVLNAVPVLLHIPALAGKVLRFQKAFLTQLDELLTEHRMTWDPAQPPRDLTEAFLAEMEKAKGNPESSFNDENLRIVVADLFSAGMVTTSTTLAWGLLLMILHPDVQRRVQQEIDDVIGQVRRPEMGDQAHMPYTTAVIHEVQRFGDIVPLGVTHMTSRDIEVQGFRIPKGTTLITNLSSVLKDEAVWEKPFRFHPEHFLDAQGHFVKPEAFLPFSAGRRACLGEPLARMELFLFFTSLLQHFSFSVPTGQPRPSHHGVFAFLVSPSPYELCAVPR
Cytochrome P450 2C9 (Homo sapiens), sequence (P11712 whole entry, looked up): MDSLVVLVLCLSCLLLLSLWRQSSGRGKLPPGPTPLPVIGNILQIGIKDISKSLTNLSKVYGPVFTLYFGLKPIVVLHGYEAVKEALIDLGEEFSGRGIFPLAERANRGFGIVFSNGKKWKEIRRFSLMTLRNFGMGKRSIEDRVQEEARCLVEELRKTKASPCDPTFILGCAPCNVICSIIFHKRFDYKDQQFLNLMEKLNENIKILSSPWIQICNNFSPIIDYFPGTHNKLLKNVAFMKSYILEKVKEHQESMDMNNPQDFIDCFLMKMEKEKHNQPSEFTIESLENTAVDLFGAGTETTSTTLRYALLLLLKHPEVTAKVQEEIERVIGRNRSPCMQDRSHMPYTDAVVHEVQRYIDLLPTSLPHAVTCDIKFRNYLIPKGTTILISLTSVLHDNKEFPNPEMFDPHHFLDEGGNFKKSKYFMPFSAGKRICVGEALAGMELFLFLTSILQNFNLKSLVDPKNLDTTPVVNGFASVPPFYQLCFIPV
Cytochrome P450 3A4 (Homo sapiens), sequence (P08684 whole entry, looked up): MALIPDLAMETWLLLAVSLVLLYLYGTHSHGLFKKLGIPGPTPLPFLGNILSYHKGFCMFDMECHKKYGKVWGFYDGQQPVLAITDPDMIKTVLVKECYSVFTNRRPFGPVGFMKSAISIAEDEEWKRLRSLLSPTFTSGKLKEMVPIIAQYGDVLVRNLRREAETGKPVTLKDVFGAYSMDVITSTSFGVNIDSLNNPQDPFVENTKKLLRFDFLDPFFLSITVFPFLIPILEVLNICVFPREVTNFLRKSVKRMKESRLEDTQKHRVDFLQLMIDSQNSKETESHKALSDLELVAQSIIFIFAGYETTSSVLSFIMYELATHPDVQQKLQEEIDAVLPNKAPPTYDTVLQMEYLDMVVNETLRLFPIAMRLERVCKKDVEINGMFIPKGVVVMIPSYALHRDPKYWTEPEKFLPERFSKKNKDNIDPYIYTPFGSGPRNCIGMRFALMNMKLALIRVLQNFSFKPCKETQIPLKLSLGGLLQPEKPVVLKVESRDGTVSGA

O=C(O)c1cnn(-c2nc3cc(OC(F)(F)F)c(Cl)cc3[nH]2)c1
active: [1] 3.01 µM
inactive: [2] | [3]

COc1ccc(/C=C/C(=O)O[C@H]2[C@@H]3C=CO[C@@H](O[C@@H]4O[C@H](CO)[C@@H](O)[C@H](O)[C@H]4O)[C@@H]3[C@@]3(CO)O[C@@H]23)cc1O
inactive: [1] | [4] | [3]
active: [2] 11.6 µM

COC1CCCC/C(C)=C/C2C=C(C)C(C)C3C(CC(C)C)NC(=O)C23C(=O)C1 (stereo not drawn)
inactive: [1] | [2] | [4] | [3]

CC1(CO)CC2C(O)C(=O)C3(CO)CC3(C)C2C1 (stereo not drawn)
inactive: [1] | [2] | [3]

COC(=O)[C@@H]1C2CC3c4[nH]c5ccccc5c4CCN3CC2CC[C@@H]1O (stereo partly drawn)
inactive: [1] | [2] | [4] | [3]

Oc1cc(O)c2c(c1)OC(c1ccc(O)c(O)c1)C(O)C2 (stereo not drawn)
inactive: [5] | [6] | [7] | [8] | [9]

C=Cc1cc(O)cc2nc(-c3ccc(O)c(F)c3)oc12
inactive: [4] | [3]

CC(C)(O)c1ccc2c(c1)C(O)CC1C(C)(C(=O)O)CCCC21C (stereo not drawn)
inactive: [1] | [2] | [4] | [3]

CC1=C(/C=C/C(C)=C/C=C/C(C)=C/CO)C(C)(C)CCC1
inactive: [6] | [9]
active: [7] 14.1 µM

CC(C)CNC(=O)/C=C/CCCCc1ccc2c(c1)OCO2
inactive: [1] | [2] | [3]

Cc1c(C)c2c(c(C)c1O)CC[C@@](C)(CCC[C@H](C)CCC[C@H](C)CCCC(C)C)O2
inactive: [5] | [7] | [8] | [9]

C=CC(C)(C)C1(CC2NC(=O)C3CCCN3C2=O)C(=O)Nc2cc3c(cc21)C=CC(C)(C)O3 (stereo not drawn)
inactive: [1] | [2] | [4] | [3]

COC(=O)CC1(O)C(=O)Nc2ccccc21 (stereo not drawn)
inactive: [1] | [4] | [3]

CCCC1=CC2=C(CO1)C(=O)C(C)(OC(=O)c1c(C)cc(OC)cc1O)C(O)C2 (stereo not drawn)
inactive: [1] | [2] | [4] | [3]

CN(C)c1cccc(-c2c3c(=O)n(-c4ccccc4Cl)[nH]c3cc(=O)n2C)c1
active: [2] 1.89 µM
inactive: [1] | [4] | [3]

NC(=O)c1cccc(-c2cc(O)cc(OC(=O)NC3CCCCC3)c2)c1
inactive: [1] | [2] | [4] | [3]

CC(=O)Oc1cc2c(s1)CCN([C@H](C(=O)C1CC1)c1ccccc1F)C2
inactive: [1] | [4] | [3]

CC(C)CC(=O)n1cc(C(N)=O)c(=O)cc1C(O)c1ccccc1 (stereo not drawn)
inactive: [1] | [4]

COc1cc(C2Oc3c(OC)cc(CCCO[C@@H]4O[C@H](CO)[C@@H](O)[C@H](O)[C@H]4O)cc3C2CO)ccc1O (stereo partly drawn)
active: [2] 13 µM
inactive: [1] | [4] | [3]

C[C@H]1[C@H](C)CC[C@]2(C(=O)O)CC[C@]3(C)C(=CC[C@@H]4[C@@]5(C)C[C@@H](O)[C@H](O)[C@@](C)(CO)[C@@H]5CC[C@]43C)[C@H]12
inactive: [1] | [2] | [4] | [3] | [6] | [7] | [8] | [9]

COC12CC3C(C(C)C1=CC(=O)O2)C(O)C(OC(C)=O)C1C(C)(C)C(OC(C)=O)CCC31C (stereo not drawn)
inactive: [1] | [2] | [4] | [3]

CCC(CC)n1ccc2c(C(=O)NCc3c(C)cc(C)[nH]c3=O)cc(C#N)cc21
inactive: [1] | [2] | [4] | [3]

CC1(C)CCCC2(C)C3=C(C(=O)OC3O)C(O)CC12 (stereo not drawn)
inactive: [1] | [2] | [4] | [3]

C/C=C/C1=CC2=C(CO1)C(=O)[C@](C)(O)[C@H](OC(=O)c1c(O)cc(OC)c(O)c1C)C2
active: [2] 1.03 µM
inactive: [1] | [4] | [3]

C=C[C@H]1[C@H](O[C@@H]2O[C@H](CO)[C@@H](O)[C@H](O)[C@H]2O)OC=C(C(=O)OC)[C@H]1C[C@@H]1N[C@H](C(=O)O)Cc2c1[nH]c1ccccc21
inactive: [1] | [4] | [3]

C=C1CC2C3(C)C(OC(C)=O)CC(=O)OC(C)(C)C3C(O)C(OC(C)=O)C2(C)C2C(=O)OC(C)C(=O)C12C (stereo not drawn)
inactive: [1] | [2] | [4] | [3]

NCc1c[nH]c(=S)n1C1CCc2c(F)cc(F)cc2C1 (stereo not drawn)
inactive: [1] | [4] | [3]

COC1=CC(=O)O[C@@H](/C=C/c2ccccc2)[C@@H]1O
inactive: [1] | [2] | [3]

CC/C=C\C[C@H]1C(=O)C=C[C@@H]1CCCCCCCC(=O)O
inactive: [1] | [4]

c1nc(NC2CCCCCC2)c2cc(CNC[C@H]3CCCO3)sc2n1
inactive: [1] | [2] | [4] | [3]

COC(=O)C1C(CC(C)=O)C=CC(O)C12Oc1cc(C)cc(O)c1C2=O (stereo not drawn)
active: [2] 5.85 µM
inactive: [1] | [4] | [3]

COc1cc(/C=C/C(=O)O[C@H]2[C@H](OC(=O)/C=C/c3cc(OC)c(O)c(OC)c3)O[C@H](CO[C@@H]3O[C@H](CO)[C@@H](O)[C@H](O)[C@H]3O)[C@@H](O)[C@@H]2O)ccc1O
inactive: [1] | [2] | [4] | [3]

— PubChem BioAssay (NCATS)
